# Bioassay records deposited in PubChem by University of Kansas High Throughput Screening Laboratory.
# This excerpt belongs to a sample that is enriched for hits.
# Pf apPOL inh: Pf-apPOL DNA polymerase inhibition; inhibition, % at 10 µM; AID 1794808; Recombinant Pf-apPOL, molecular beacon fluorescence, 1.5 h; 210,000 tested, 0.25% active
# mHTT CaM bind: disrupts binding of mutant huntingtin to calmodulin; AlphaScreen His-mHTT/GST-CaM binding, luminescence; AID 1671202; 190,000 tested, 3.6% active; P42858; inhibition, % at 15 µM;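 note: 0% = both proteins with DMSO and 100% = one protein alone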
# Starred values were filed as active, the others as inactive; . = no result given; ! = not active in a repeat. Cut-off read from the data, not from the text of the source: active = inhibition above about 50%; inactive = the rest.
SMILES,Pf apPOL inh,mHTT CaM bind
CCn1cnc2ccc(-c3noc(CCc4c[nH]c5ccccc45)n3)cc21,-3,100*
O=C(CC(NCc1ccco1)C(=O)O)Nc1cc(Cl)ccc1O (stereo unspecified),1,5
COc1ccccc1CNS(=O)(=O)c1ccc2[nH]c3c(c2c1)CCCC3,-1,64*
O=[N+]([O-])c1ccc(C2Nc3c(O)cc(Cl)c([N+](=O)[O-])c3C3C=CCC32)cc1 (stereo unspecified),-5,92*
O=C(CSc1cn(Cc2ccc(Cl)cc2)c2ccccc12)N1CCOCC1,-3,72*
COc1ccccc1CNC(=O)c1cc2c(s1)CN(C(C)C)C2,-3,10
O=C(c1cc2cn(C3CC3)cc2s1)N1CCOCC1,-5,5
O=S(=O)(Nc1cccc2cccnc12)c1cc(Cl)c(Cl)cc1Cl,-75,.
O=C(Nc1cccc(NC(=O)c2cc3ccccc3o2)c1)c1ccccc1,70*,14
NC(=O)C(=O)Nc1nc(-c2ccccc2)cs1,-2,0
Cc1ccc2[nH]cc(CCN3CC(C(=O)Nc4ccccc4Cl)CC3=O)c2c1 (stereo unspecified),3,45
COCc1cc(=O)[nH]c(N=C(N)Nc2ccccc2)n1,4,-1
Clc1cccc(-c2cn3ccccc3n2)c1,0,4
N#CC(=Cc1ccc[nH]1)C(=O)NCc1ccncc1,4,.
COc1ccc(NC(=O)C2CN(S(=O)(=O)C3CC3)CC23CCCCC3)cc1 (stereo unspecified),9,58*
Cc1ccc(CN2CCc3nc(Nc4ccc5c(c4)OCCO5)ncc3C2)cc1,-2,73*
O=C(NC1CCCCCC1)C1CCN(c2cnc(N3CCCCCC3)nc2)CC1,0,0
Cc1ccccc1C(NC(N)=O)c1ccccc1 (stereo unspecified),-4,-9
O=[N+]([O-])c1cccc(CNc2ccc3c(c2)CCC3)c1,-1,89*
O=C1N(Cc2ccccc2F)c2ccccc2C12OCCCO2,-7,-28
COc1ccc(NC(=O)C2CCN(c3cc(=O)n(C)c(=O)n3C)CC2)cc1OC,0,39
COc1cc(C)c(S(=O)(=O)Nc2ccccn2)cc1C,0,-2
CCCC1(C)N=C(c2ccc(Cl)cc2)CC(c2cccc(OC)c2O)N1 (stereo unspecified),-7,88*
CN(C)c1ccc(C2N(C(=O)c3ccccc3)CCN2S(=O)(=O)c2ccccc2)cc1 (stereo unspecified),-1,41
O=C(Nc1cccc(Br)c1)c1ccc2nc(N3C(=O)CCC3=O)sc2c1,-2,55*
SMILES,Pf apPOL inh,mHTT CaM bind
O=C1N/C(=C\c2ccc(N3CCCC3)cc2)C(=O)N1Cc1ccccc1Cl,88*,13
CCOC(=O)N1CCN(C(=O)c2ccc3nc(-c4ccco4)c(-c4ccco4)nc3c2)CC1,1,-3
Cc1ccc(N=c2oc3ccc([N+](=O)[O-])cc3cc2C(=O)Nc2nccs2)c(C)c1,-4,9
COc1cccc(C2=NN(C(=O)CN(C)C(C)=O)C(c3ccc(F)cc3)C2)c1 (stereo unspecified),-2,17
CCOc1ccc(CN2CCc3nc(Nc4ccccc4)ncc3C2)cc1OC,-2,-6
COc1cc(/C=C2\C(=O)Nc3ccc(Br)cc32)cc(Br)c1O,-6,100*
CC(C(=O)N1CCN(Cc2ccc3c(c2)OCO3)CC1)N1C(=O)c2ccccc2C1=O (stereo unspecified),-10,2
O=[N+]([O-])c1cccc2c1NC(c1ccc(F)cc1)C1CC=CC21 (stereo unspecified),0,83*
CC(=O)N1CCc2[nH]c3ccc(C(=O)NCc4ccc(N5CCN(C)CC5)cc4)cc3c2C1,-2,21
Cn1cnc2cc(NCc3ccc(Br)cc3)ccc21,5,16
CCCCCOc1ccc(/C=c2\sc3nc(=O)c(C)nn3c2=O)cc1OCC,2,-4
CCN1C2=C(C(=O)CC(C)(C)C2)C(c2ccc(OC)c(Cl)c2)C2=C1CC(C)(C)CC2=O,12,16
CCc1ccc(NS(=O)(=O)c2cc(Cl)ccc2OC)cc1,-12,-8
O=[N+]([O-])c1ccc(CN2CCCCCC2)o1,-13,0
COc1cccc(C2CC(c3cccc(OC)c3OC)n3ncnc3N2)c1 (stereo unspecified),2,2
Cc1cc(OCC(=O)N2CCN(c3ccccn3)CC2)cc(C)c1Cl,-9,17
Cc1ccc(C(=O)N/C(=C/c2ccco2)C(=O)NCCc2ccccn2)cc1C,-3,11
O=C1CC(c2ccccc2C(=O)O)Oc2ccccc21 (stereo unspecified),-12,-2
CC1CCN(S(=O)(=O)c2ccc(C(=O)Nc3nc4c(s3)Cc3ccccc3-4)cc2)CC1,-10,10
CN1CCN(Cc2cc([N+](=O)[O-])c(O)c3ncccc23)CC1,3,100*
CCOc1ccc(NS(=O)(=O)c2ccc3[nH]c4c(c3c2)CCCC4)cc1,-1,91*
CCOC(=O)C(Oc1ccc2c(=O)c(-c3ccccc3OC)coc2c1)c1ccccc1 (stereo unspecified),-5,58*!
COc1ccc(NC(=O)C(N)Cc2c[nH]c3ccccc23)cc1 (stereo unspecified),-18,46
Cc1ccc(C(=O)N2CCC(CCNS(=O)(=O)c3cccc(Cl)c3C)CC2)cc1,-6,57*
CC(C)C[C@@H](CO)N(Cc1ccccc1)S(=O)(=O)N(Cc1ccccc1)[C@H](CO)CC(C)C,-2,93*
SMILES,Pf apPOL inh,mHTT CaM bind
OC(COC12CC3CC(CC(C3)C1)C2)CN1CCN(c2cccc(C(F)(F)F)c2)CC1 (stereo unspecified),-8,26
CCN1C(=O)C2(SCCN2C(=O)c2cccc(OC)c2)c2cc(F)ccc21 (stereo unspecified),-1,43
CCN(CC)c1ccc(NC(=O)COc2ccccc2OC)cc1,-3,56*
Cc1ccc(C)c(C2=NN(C(=O)CN3CCOCC3)C(c3ccccc3F)C2)c1 (stereo unspecified),-2,62*
O=C1NC(=O)N(Cc2ccc(F)cc2)C(=O)/C1=C\c1cc2c(cc1[N+](=O)[O-])OCO2,3,67*
CN1CCCc2cc(C(CNC(=O)Nc3cccs3)N3CCCC3)ccc21 (stereo unspecified),2,55*
COc1cccc(N=Cc2cc([N+](=O)[O-])cc(OC)c2O)c1,8,76*
O=C(CCCc1ccccc1)Nc1cccc([N+](=O)[O-])c1,-4,4
COc1ccc(/C=C2\C=C(c3ccccc3)N(c3ccc(N(C)C)cc3)C2=O)cc1,2,36
